Bioassay records: PubChem, several laboratories
Anthrax LF inh2 = blocks Bacillus anthracis lethal factor protease; inhibition, % at 10 µM; 360,000 compounds, 0.12% hits; AID 588501; P15917; multiplex microsphere protease cleavage assay, LF; also: plate controls were buffer without enzyme for full effect and enzyme alone for no effect
BoNT F protease = inhibitors of Botulinum neurotoxin F light chain protease | Multiplex microsphere protease cleavage assay, flow cytometry | inhibition, % at 10 µM | 360,000 compounds, 0.22% hits; in the data active = inhibition above about 35%, passing the limit was not always enough; inconclusive = no clear call, values can overlap the other calls; also: plate controls were buffer without enzyme for full effect and enzyme alone for no effect
GDH-TPI counter = inhibits GDH-TPI coupling enzymes, artifact for Mtb FBA screen | GDH-TPI coupled enzyme counterscreen, NADH absorbance | 360,000 compounds, 1.2% hits | inhibition, % at 4.8 µM; in the data active = inhibition above about 30%;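 also: 0% = DMSO wells and 100% = wells lacking the enzyme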
Bead autofluor = compound fluorescence in toxin protease inhibitor counterscreen; AID 624483; compound autofluorescence counterscreen, microsphere flow cytometry; active compounds read high; 360,000 compounds, 3.1% hits; fluorescence intensity (test concentration not listed); in the data active = fluorescence intensity above about 16000; inconclusive = no clear call, values can overlap the other calls
BoNT-A LC inh2 = inhibitors of Botulinum neurotoxin A light chain protease; 360,000 compounds, 0.17% hits; inhibition, % at 10 µM; multiplex microsphere protease substrate cleavage, flow cytometry; also: plate controls were buffer without enzyme for full effect and enzyme alone for no effect
FBA Mtb inh = inhibits M. tuberculosis FBA enzyme | P9WQA3 | purified M. tuberculosis FBA, fluorescence read-out | inhibition, % at 1 µM | 360,000 compounds, 2.3% hits | AID 588726; in the data active = inhibition above about 27%;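 also: 0% = vehicle and 100% = reference inhibitor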
An asterisk follows results filed as active; u = inconclusive; x = not tested or not shown; + = active, no number. The list is not random: actives were taken first. Their share in the collection is about 6.6%. Rule as the data show it, unless noted: active = inhibition above about 30%; inconclusive = no clear call, values can overlap the other calls; inactive = below that.

SMILES	Anthrax LF inh2	BoNT F protease	GDH-TPI counter	Bead autofluor	BoNT-A LC inh2	FBA Mtb inh
O=C(CCn1c(SCC(=O)NCc2ccco2)nc2ccccc2c1=O)NCCc1ccccc1	-2.9	1.5	0.0	22374*	u	-0.1
COCCNC(=O)C1CCCN(Cc2ccc(-c3ccccc3)cc2)CC1 (configuration not stated)	-2.1	3.9	7.1	3716	0.1	0.5
O=C1CC(SCc2nc3ccccc3[nH]2)C(=O)N1c1ccc(Cl)cc1 (configuration not stated)	-2.2	-32.5	4.5	4982	-1.0	4.2
CCOC(=O)c1ccc(CC(=O)c2ccc(O)cc2O)o1	0.5	0.2	18.9	2902	-0.4	0.3
COc1ccc(NC(=O)/C(C#N)=C/c2ccc(Sc3nncn3C)c([N+](=O)[O-])c2)cc1	-3.7	0.4	-1.9	4138	-1.3	-0.8
O=C(N/N=C/c1cccc2ccccc12)c1cc2ccccc2o1	4.9	-0.8	16.5	4591	-0.9	1.1
Cc1sc2c(c1C)C(c1ccc(C(C)(C)C)cc1)=NCC(=O)N2CC(=O)Nc1nccs1	-2.2	-3.2	17.0	22414*	-1.3	-2.3
CC(Sc1nc2ccccc2[nH]1)C(=O)Nc1ccccc1F (configuration not stated)	-8.9	-8.0	-2.2	4341	-0.9	1.7
COC(=O)c1ccc(CSc2nnc(NC(=O)C3CC(=O)N(c4ccc5c(c4)OCCO5)C3)s2)cc1 (configuration not stated)	0.6	-2.1	-4.0	7810	-0.1	-3.1
Cc1ccc2nc3c(cc(C(=O)NCCc4ccccc4)c(=N)n3CCCN3CCOCC3)c(=O)n2c1	-4.9	-5.9	0.8	5599	-1.5	122.3*
CCN(CC)c1ccc(C(=O)n2cnc3ccccc32)cc1	-1.2	8.4	39.6*	2357	0.4	0.1
Cc1ccc(NC(=O)c2ncn(CCCN3CCN(Cc4cccc5ccccc45)CC3)n2)cc1C	-3.2	-0.5	-1.0	3502	0.1	-3.3
CCOC(=O)N1CCC(NC(=O)c2ccc(CNS(=O)(=O)c3ccc(F)cc3)cc2)CC1	-1.8	-7.0	2.1	17979*	-8.2	-0.1
Cc1ccc(-c2noc(CN(C(=O)c3cccc(Br)c3)C(C)C)n2)cc1	-4.0	2.8	-4.3	5996	-0.3	-2.8
Cc1ccc(CSCCNC(=O)CSCc2ccc([N+](=O)[O-])cc2)cc1	-3.1	-2.9	0.7	20785*	-0.3	-2.3
COc1ccc(Cn2cc(CN3CC(N(C)C)CS3(=O)=O)nn2)cc1 (configuration not stated)	1.3	2.8	x	3986	0.4	x
CCn1c(SCC(=O)Nc2ccc(NC(=O)c3ccco3)c(OC)c2)nc2ccccc2c1=O	-0.7	-6.4	-0.5	20994*	-4.2	4.5
O=C(CSc1nnc(-c2cccs2)o1)NCC1CN(Cc2ccccc2)CCO1 (configuration not stated)	1.6	2.9	-14.6	20699*	1.0	0.0
O=C(Cc1ccccc1)Nc1ccc(N2CCN(Cc3ccccc3F)CC2)cc1	-11.6	5.6	0.6	17943*	u	-0.6
CCOC(=O)c1c(N)n(CCCOC(=O)c2ccco2)c2nc3ccccc3nc12	0.4	5.1	9.2	5104	0.9	+
COc1ccc(Nc2nnc(C)c(=O)[nH]2)c(OC)c1	2.7	-18.0	2.5	6305	-0.9	1.2
O=C(/C=C/c1cccs1)c1cc(Cl)ccc1O	-3.7	-5.8	-5.1	4043	-0.6	-1.4
COCCCn1c(SCC(=O)Nc2ccc(C)cc2)nc2ccccc2c1=O	0.5	-2.5	-4.7	2514	-0.4	4.3
O=C(Cn1c2c(c(-c3ccccc3Cl)cc1=O)CCC2)NCCCN1CCOCC1	2.5	-3.4	30.9*	3396	1.1	14.9
CC(NC(=O)c1cccs1)C1CCCO1 (configuration not stated)	-2.1	-14.6	-5.5	4271	-2.9	1.6
SMILES	Anthrax LF inh2	BoNT F protease	GDH-TPI counter	Bead autofluor	BoNT-A LC inh2	FBA Mtb inh
Nc1ccc(N2CCN(C(=O)c3ccco3)CC2)cc1	-4.3	-12.2	3.5	20148*	4.7	1.3
COCCNC(=O)c1c(N)n(CCC(C)C)c2nc3ccccc3nc12	5.3	4.4	6.0	9799	15.7	120.7*
Cc1ccc(C(=O)NC(C)C2CC3CCC2C3)c(C)c1 (configuration not stated)	-1.3	7.4	2.3	5720	1.2	-5.6
O=C(COC(=O)c1ccco1)Nc1nc2ccc([N+](=O)[O-])cc2s1	1.1	4.7	33.8*	4351	1.4	1.6
NC(=O)COc1cccc2cccnc12	-11.1	12.5	1.4	16622*	14.6	1.3
O=C(O)c1ccc(N(c2ccccc2)c2ccccc2)cc1	-5.3	-2.2	15.3	4798	-0.2	+
O=C(Nc1cccc(NC(=O)c2ncn[nH]2)c1)c1cccc(Cl)c1	-0.8	1.0	9.8	4375	-0.5	-0.3
Cc1onc(-c2c(F)cccc2Cl)c1C(=O)OCN1C(=O)c2ccccc2C1=O	-2.0	5.8	-2.7	3117	-0.6	-8.2
Cn1c(=O)c2cc(NC(=O)NCc3ccc(F)cc3)ccc2n1C	1.2	0.0	12.5	4069	-0.4	162.5*
O=C(OCCN1C(=O)c2cccc3c(N4CCOCC4)ccc(c23)C1=O)c1ccc(Cl)cc1Cl	23.6	19.1	-0.7	4710	51.3*	-3.9
Cc1cccn2c(=O)c3cc(C(=O)NCCc4ccccc4)c(=N)n(CC4CCCO4)c3nc12 (configuration not stated)	-1.5	-16.0	1.5	3848	-7.3	118.6*
COc1ccc(NC(=O)c2cc3c(-c4ccc(OC)c(OC)c4)nn(C)c3s2)cc1OC	-4.8	-13.7	38.0*	4579	-0.3	2.1
Cc1ccc(OCC(=O)NN=C2c3ccccc3-c3ccccc32)cc1	0.7	-0.3	16.7	23454*	-1.0	1.1
COc1cccc(OCc2nnc(SCC(=O)NCc3ccco3)n2CCc2ccccc2)c1	-3.1	2.0	-15.9	20143*	1.2	-1.6
CCOC(=O)C1(S(=O)(=O)c2ccccc2)CCN(Cc2ccc(Cl)cc2)CC1	-4.9	-13.6	-0.6	10699	-0.5	0.2
C/C(=C\C(=O)c1ccc(C)cc1)NCc1ccc(F)cc1	-3.7	15.2	22.1	3462	-0.4	0.4
OC(CNc1ccccc1)Cn1ccc2ccccc21 (configuration not stated)	-3.9	-5.5	-3.7	3840	0.2	5.0
O=c1c(O)c(-c2cccs2)oc2ccccc12	0.9	2.8	7.0	7327	31.4*	-5.4
C=CCOc1ccc(C=CC(=O)c2c(O)c(OC)c(OC)c(OC)c2OC)cc1	-6.6	-5.4	29.9	3776	-0.5	-3.3
CCn1c(SCC(=O)N2CCN(c3ccc(F)cc3)CC2)nc2ccccc2c1=O	-13.5	-5.0	7.7	2600	-0.8	-2.6
